Molecules are shown by their SMILES. About 2,700 (4%) of roughly 68,000 compounds showed an effect of 50% or more. For the sample, strong results were picked, then their nearest neighbours and some compounds at random.

This test relates to Plasmodium berghei. Description: Screen against P. berghei liver stage (PbLuc), transformed with Luciferase, at 2uM. The settings on record: tested at 2 uM. In kind it is functional, HepG2.
For the compound `COc1cccc(CCC2CCCN(C(=O)c3ccc(OC)o3)C2)c1` (centres undefined), the INHIBITION is listed as 38.67%.
In the case of `O=S(=O)(CC1CC1)c1ncc(CN2CCSCC2)n1CC1CCCO1` (centres undefined), the INHIBITION is recorded as 65.76%.
With `COc1cccc2cc(CNC(=O)N3CCC(N4CCCC4)C3)oc12` (centres undefined) the figure was 25.35%.
With `CCCc1noc(CCC(=O)N2CCCC2c2ccc(OC)cc2)n1` (centres undefined) the figure was 30.29%.
Turning to `COc1ncccc1NC(=O)N1CCCC1c1cc(C)no1` (centres undefined), the INHIBITION stood at 29.19%.
On to `CNC(=O)CS(=O)(=O)C1CCN(S(=O)(=O)c2cccc(Cl)c2C)CC1`, for which the INHIBITION is listed as -52.21%.
Next, `Cc1n[nH]c(CN2CCN(c3ncnc4scc(C)c34)CC2)c1Cl`: 74.18%.
In the case of `COCc1ccccc1C(=O)N1CCCC1Cn1nc(C)cc1C` (centres undefined), the INHIBITION is on record as -63.06%.
Next, `CS(=O)(=O)c1cccc(C(N)c2ccc(F)cc2)c1` (centres undefined): -19.35%.
Turning to `CN(CCCNC(=O)CN1CCS(=O)(=O)CC1)c1ccccc1`, the INHIBITION came to -20.29%.
Regarding `CCN1CCN(Cc2ccnc(-c3cccnc3)n2)CC1`, the INHIBITION amounted to 15.58%.
Next, `CCN1CC(CN(C)Cc2nc(-c3cccc(Cl)c3)oc2C)CC1=O` (centres undefined): 32.26%; `COc1ncccc1CNCc1c(C)nn(C)c1N(C)C`: 11.2%.
As for `O=C(CC1COCCN1C(=O)c1cscn1)c1ccccc1` (centres undefined), the INHIBITION is on record as 5.43%.
`Cc1nn(C)c(C)c1NC(=O)CN1CCCC1c1c(C)nn(C)c1C` (centres undefined): the INHIBITION was 23.42%.
On to `Cc1nn(C)cc1Cn1c(=O)ccc2ccccc21`, for which the INHIBITION amounted to 51.36%.
Next, `Cc1ncccc1C(=O)Nc1ccc2ccn(CCN(C)C)c2c1`: 10.23%; `Cc1ccc(-n2nnc(C(=O)O)c2C)c(C)c1`: -2.64%; `CC(C)N(C)CC(=O)NCCc1nc(C(F)(F)F)cs1`: -18.28%.
As for `O=C(NCC1(O)CCSCC1)c1ccoc1`, the INHIBITION stood at 53.61%.
`CCN1CC2(CC1=O)CN(C(C)=O)CCN(C(=O)NC)C2` (centres undefined): the INHIBITION is listed as -17.59%.
Next, `CNC(=O)[C@H]1C[C@H]2CN(C(=O)Nc3ccccc3)C[C@@H]1O2`: 7.35%; `Cc1nnsc1C(=O)NCc1cccnc1N(C)C`: 6.17%; `Cc1ccc(C(=O)NCc2ccc(N(C)C)cc2)cn1`: 8.73%.
Next, `CCOC(C)c1noc(CN(C)C(=O)C2C(C)(C)C2(C)C)n1` (centres undefined): 20.14%.
With `COc1cc(I)c(Cl)cc1C(=O)N(C)C`, the INHIBITION came out at 32.04%.
Next, `c1ccc(CN2Cc3[nH]nc(COCC4CC4)c3C2)nc1`: 28.5%; `CC(C)(C)C(=O)NCCNCc1ccc(Cl)c2cccnc12`: -53.16%.
With `COc1ccc(CCCN2C(=O)O[C@@H]3CN(C4CCOCC4)C[C@@H]32)cc1` the figure was 51.81%.
With `O=C(NCc1nnc2n1CCC2)c1ccc(Br)s1` the figure was 22.39%; with `Cc1cccc(N2CC[C@H]3[C@H]2CCN3C(=O)c2cnn(C)c2)n1`, 3.56%.
Consider `CC(NC(=O)CCCn1cnc2ccccc2c1=O)c1ncn[nH]1` (centres undefined), for which the INHIBITION worked out at 22.27%.
Consider `c1ccc(Cc2cccc(C3CCCN3C3CCOCC3)n2)cc1` (centres undefined), for which the INHIBITION is 44.16%.
Turning to `N#CCCN(CCC#N)C(=O)CN1CCCC1Cc1cccc(F)c1` (centres undefined), the INHIBITION is -43.03%.
`CC(C)C(=O)N1CC[C@H]2N(C)CC[C@@]2(C(=O)N2CCOCC2)CC1`: the INHIBITION amounted to 35.34%.
Next, `CC(=O)c1ccc(Cl)c(Cl)c1OCC(=O)NC(C)C`: 26.27%.
Next, `CN(C)CC1(O)CCCN(c2nc(-c3ccccc3)no2)CC1` (centres undefined): 76.6%; `Cc1cc(C[S+]([O-])CC(=O)NCc2ccccc2)no1` (centres undefined): -15.28%; `O=C([C@H]1C[C@@H]2CCN(C3CCOCC3)C[C@H]2O1)N1CCCC1`: 18.65%.
Take `Cc1cc(NC(=O)NCc2ccccn2)n(C)n1`: the INHIBITION was determined as 29.11%.
With `Cc1cc(-c2nccs2)nc(C2CCN(Cc3ccc(F)cc3)CC2)n1` the figure was -12.17%.
Next, `O=C(NCCCO)Nc1cnc2cc(Cl)ccc2c1O`: 47.4%.
Turning to `CCCc1nnc2sc(CC3CN(Cc4ccccc4)CCO3)nn12` (centres undefined), the INHIBITION turned out to be 51.43%.
With `CCc1cc(NCCNc2ccncc2C)n2nc(C)c(C)c2n1` the figure was -7.77%; with `CC(C)CC(CNC(=O)NCc1cc[nH]n1)N1CCOCC1` (centres undefined), 40.29%; with `Cc1nc(N2C[C@H]3CNC[C@H]3C2)c2sccc2n1`, 50.98%.
With `O=C(CC[C@@H]1CCCN2CCCC[C@H]12)NCCc1nc(O)cc(O)n1`, the INHIBITION came to 51.77%.
Next, `CN(Cc1nnc2n1CCC2)C(=O)Cc1ccc2c(c1)CCC2`: -9.49%; `CC(c1cccc(-c2ncc(C#N)c(N)n2)c1)N(C)C` (centres undefined): -38.96%.
With `N#Cc1ccccc1N1CCCN(C(=O)CCc2ccco2)CC1` the figure was 75.56%; with `Cc1n[nH]c(C2CN(C(=O)c3cc(C)sc3C)CCO2)n1` (centres undefined), 40.13%; with `COCCN1CCCC(O)(CN2CCCN(c3ncccn3)CC2)C1=O` (centres undefined), 31.35%.
With `CCCS(=O)(=O)N1C[C@@H]2CN(Cc3ccoc3)CCO[C@@H]2C1` the figure was 33.4%.
For the compound `Cn1c(-c2ccccc2Cl)nc2cc(C(=O)NCC3(C)COC3)cnc21`, the INHIBITION came out at 21.24%.
With `Cc1nc(CN2CCCC(NCc3ccsc3)C2)no1` (centres undefined) the figure was 20.28%.
Take `CCn1ccnc1CN1CCCN(C(=O)c2cc(C)nn2CC)CC1`: the INHIBITION turned out to be 11.09%.
As to `Cc1cc(C(=O)N2CCN(c3nc4c(C)cccc4s3)CC2)no1`, the INHIBITION was 7.72%.
`Cn1cc(C(=O)Nc2ccc(CC(=O)NC3CC3)cc2)nn1`: the INHIBITION worked out at 52.85%.
With `NC1CCCCN(Cc2cc(-c3ccccc3OC(F)(F)F)no2)C1` (centres undefined) the figure was 28.63%; with `CCC[C@H]1CN(CCCO)C[C@@H]1NC(=O)Cn1cc(C)cn1`, 3.97%; with `CCNc1ncc(C)c(-c2cnn(C)c2)n1`, 8.26%.
With `Cc1cc(O)ccc1-c1cc(-c2cnn(C)c2C2CC2)c(C#N)c(N)n1` the figure was 7.06%; with `Cc1cc(C(=O)NC2CCN(CC(N)=O)CC2)nn1C(C)(C)C`, 61.06%; with `CC(COc1ccc(F)cc1F)NC(=O)NCCN1CCOCC1` (centres undefined), -30.55%.
With `CN(Cc1noc(C2CC2)n1)C1CCN(CCS(C)(=O)=O)C1` (centres undefined) the figure was -6.15%; with `O=C(c1ccc(Cl)cc1)N1CCC(N2CCCNC2=O)CC1`, 27.54%.
Consider `C[C@@H]1CN(Cc2ccco2)CCN1C(=O)Cc1ccccc1F`, for which the INHIBITION worked out at 50.68%.
`O=C(c1ccc(S(=O)(=O)NCC(F)F)cc1)N1C[C@H]2CNC[C@H]2C1`: the INHIBITION is given as 57.75%.
With `O=S(=O)(NC1CCCN(c2ncccn2)C1)N1CCCCCC1` (centres undefined) the figure was -56.93%; with `CN(C)S(=O)(=O)N1C[C@@H]2C[C@H](C(=O)NCc3ccccc3)[C@H](C1)O2`, -32.96%; with `Cn1c(C2CC2)nc2c1CCN(Cc1nc3ccccc3s1)C2`, 14.59%.
Regarding `Cn1ncc(N2CCOC(CCNC(=O)NC(C)(C)C)C2)cc1=O` (centres undefined), the INHIBITION is given as 39.32%.
Consider `Cc1ccc(CNC(=O)Nc2nccs2)cn1`, for which the INHIBITION is reported as -11.83%.
Take `CNC(=O)c1cc(C)nc(C2(C)CCCN2c2cc(C)ncn2)n1` (centres undefined): the INHIBITION is on record as -4.78%.
For `Cc1cc(C)n(CC2CCCN2C(=O)c2c[nH]c3ncccc23)n1` (centres undefined), the INHIBITION was determined as -1.56%.
Regarding `CC(C)Oc1ncc(C(=O)N2CCC(CC(N)=O)CC2)cc1Cl`, the INHIBITION amounted to 64.9%.
`O=C1CC[C@@H]2[C@@H](CCN2C(=O)c2ccsc2)N1Cc1ccncc1`: the INHIBITION was determined as 37.48%.
With `CN(C)C(C(=O)N1CCC(CCO)CC1)c1ccccc1F` (centres undefined) the figure was 57.34%; with `Cn1cnc(S(=O)(=O)N2CC3(CCN(c4ccccc4)C3)C2)c1`, 15.42%; with `CCc1nc(CN(C(C)=O)C2CCN(CCc3cnn(C)c3)C2)no1` (centres undefined), -10.66%.
Next, `Cc1cc(CN2CCC(CNC(=O)CN3CCCCCC3)C2)[nH]n1` (centres undefined): 63.17%; `O=C(NCC(F)(F)F)C1CCC(=O)N(C2CCCC2)C1` (centres undefined): 9.13%; `Cc1nn(C)c(Cl)c1C1CCCN1C(=O)c1ccc(C(N)=O)cn1` (centres undefined): 68.24%.
With `COc1ccc(-c2ccc(C(=O)NS(C)(=O)=O)c(F)c2)c(F)c1` the figure was -27.53%; with `Cc1cnc(C(=O)N2C[C@@H]3CC[C@H]2CN(Cc2cscn2)C3)[nH]1`, -0.62%.
Consider `O=C1NCC(C(=O)Nc2ncc(Cc3ccc(F)cc3)s2)N1` (centres undefined), for which the INHIBITION is 21.39%.
As to `N#CCCN(c1ccc(F)cc1)S(=O)(=O)CC1CCCCO1` (centres undefined), the INHIBITION is -7.39%.
Next, `CCn1nc(C(=O)N2CCNCC2C(=O)Nc2ccc(C)nc2)cc1C` (centres undefined): 3.82%; `Clc1cccc(C(CNCc2ccccn2)N2CCOCC2)c1` (centres undefined): 20.8%; `CN(Cc1nc(COc2ccccc2)no1)CC1Cc2ccccc2O1` (centres undefined): 8.03%.
Consider `O=C1CO[C@@H]2CN(S(=O)(=O)c3ccccc3)C[C@H]2N1CC1CC1`, for which the INHIBITION is on record as -30.12%.
For `CCCS(=O)(=O)NC(=O)c1cc(C)n(-c2ccccc2)n1`, the INHIBITION worked out at -1.29%.
Next, `CCn1ccnc1CN(C)CC1CCCN1c1cccnn1` (centres undefined): 55.52%; `Cc1cc(NCCC(=O)NC2CCCC2)nc(-c2ccncc2)n1`: -82.36%.
Next, `Cc1noc(C(C)C)c1C(=O)NCc1ccc2c(c1)OCCO2`: 56.02%; `O=C(C1CN(CC2CC2)CC12CCOCC2)N1CCCC1` (centres undefined): 31.41%; `COCCCNC1CCCN(c2ccc(C)nn2)C1` (centres undefined): -73.41%.
With `O=C(CSCC1CC1)N1CCCC2(CCC(=O)N(CC3CC3)C2)C1` (centres undefined) the figure was 1.42%; with `CSCCC(NC(N)=O)C(=O)NCc1c(C)nn(-c2ccccc2)c1C` (centres undefined), -58.01%.
Consider `CS(=O)(=O)c1cc(Cl)cnc1C1CCN(C(=O)C2CCOCC2)CC1`, for which the INHIBITION is recorded as -33.32%.
Consider `Cn1cc(C(=O)N2CCCC(C(=O)CCc3ccccc3)C2)cn1` (centres undefined), for which the INHIBITION came out at 18.12%.
Next, `O=C(c1ccco1)N1CC2(CCNCC2)c2cc(Cl)ccc21`: 34.18%.
With `CC(Cn1cccn1)NCCCc1nc(-c2cccs2)no1` (centres undefined) the figure was 21.39%; with `Cc1cnn(CCNC(C)C(=O)Nc2ccc(Cl)cn2)c1` (centres undefined), 67.44%.
